Test results from PubChem BioAssay (NCI).
About 79,000 compounds went through this panel and 15% of them were active in at least one assay; those are over-represented in the sample as a whole. No stated cut-off is given here; in the data, active means growth inhibition above about 70%; inactive means the rest.

Assays:
[1] = NCI Yeast Anticancer Drug Screen. Data for the rad50 strain (AID 155);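 further: 0% = growth of vehicle-only cultures of the same strain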; settings: S. cerevisiae rad50 strain growth inhibition; at 50.0 µM; active compounds read high
In short: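 Compounds were tested on a yeast strain with an engineered DNA damage repair alteration; the reported value is growth inhibition normalised to vehicle treatment.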

[2] = NCI Yeast Anticancer Drug Screen. Data for the mec2-1 strain (AID 157); settings: S. cerevisiae mec2-1 strain, at 50.0 µM, active compounds read high
In short: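 Compounds were applied to mec2-1 yeast cells. Their growth was then compared with that of vehicle-treated cultures to give growth inhibition.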

[3] = NCI Yeast Anticancer Drug Screen. Data for the sgs1 mgt1 strain (AID 161);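 further: 0% = growth of cultures given vehicle only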; settings: S. cerevisiae sgs1 mgt1 strain, at 50.0 µM, active compounds read high
In short: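 Compounds are added to genetically altered yeast, and growth is compared with cultures given vehicle alone to give percent inhibition.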

[4] = NCI Yeast Anticancer Drug Screen. Data for the cln2 rad14 strain (AID 165);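 further: 0% = growth equal to vehicle treated cultures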; settings: S. cerevisiae cln2 rad14 strain, at 50.0 µM, active compounds read high
In short: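 Strain: cln2 rad14 yeast, altered in cell cycle control and DNA damage repair. Read-out: growth inhibition vs vehicle.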

[5] = NCI Yeast Anticancer Drug Screen. Data for the bub3 strain (AID 167); settings: S. cerevisiae bub3 mutant strain, at 50.0 µM, active compounds read high
In short: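 Growth of a checkpoint-deficient yeast mutant is measured after compound exposure. Values represent inhibition relative to vehicle.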

[6] = NCI Yeast Anticancer Drug Screen. Data for the mlh1 rad18 strain (AID 175); settings: S. cerevisiae mlh1 rad18 strain growth inhibition; at 50.0 µM; active compounds read high
In short: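 A repair-deficient yeast strain is exposed to test compound, and growth is scored relative to vehicle-treated controls.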

Measured: growth inhibition

Cc1ccc(N(C(=O)Nc2ccccc2)C2=NCC(C)S2)cc1C (stereo not drawn)
inactive: [1] -29.5% | [2] -17.9% | [3] -37.4% | [4] 2.5% | [5] 39.3% | [6] -39.6%

CC(=O)N=Cc1c(O)[nH]c2ccccc12
inactive: [1] 36.9% | [2] 11.7% | [3] 0.5% | [4] 6.85% | [5] 8.3% | [6] 0.45%

O=C(NC(CC(NC(=O)OCc1ccccc1)NC(=O)OCc1ccccc1)NC(=O)OCc1ccccc1)OCc1ccccc1
inactive: [1] -2.55% | [2] 7.1% | [3] -0.1% | [4] 5.6% | [5] 0.85% | [6] -4.55%

NC1=NNC(=O)/C1=C/c1ccccc1
inactive: [1] 16.6% | [2] 5.85% | [3] 0.55% | [4] -17.1% | [5] -10.2% | [6] 22.2%

CCCCCCCCCCCCCCCCCCn1cnc2c(=S)nc[nH]c21
inactive: [1] -37.5% | [2] -2.2% | [3] -0.75% | [4] -20.5% | [5] 0.5% | [6] -34.1%

CCOP(=O)(OCC)/C(=C/NC(=S)c1cccnc1)C(=O)OC
inactive: [1] -11% | [2] -1% | [3] -13% | [4] -7.75% | [5] 17.6% | [6] -2.2%

CCN1C(=O)/C(=C/c2cc([N+](=O)[O-])ccc2OCC(=O)O)SC1=S
inactive: [1] -1.85% | [2] -11.3% | [3] 3.5% | [4] -42.8% | [5] 2.55% | [6] 1.4%

CC(I)CNc1ccc(C(=O)O)c(O)c1 (stereo not drawn)
inactive: [1] 3.7% | [2] -4.9% | [3] 6.15% | [4] 1% | [5] 11.6% | [6] -11.9%

O=C1C=C/C(=N\N=C(c2ccccc2)c2ccccc2)O1
inactive: [1] -38.1% | [2] -67.8% | [3] -49.6% | [4] 7.45% | [5] -42.7% | [6] -28.2%

CC1(C)CC(C)(C)CC(O)(C2(O)CC(C)(C)CC(C)(C)C2)C1
inactive: [1] -0.95% | [2] 0.35% | [3] -2.7% | [4] -3% | [5] -5.4% | [6] 9.2%

O=C(O)c1ccc(Cl)cc1C(=O)c1ccc(Cl)cc1
inactive: [1] 1.25% | [2] 8.75% | [3] -2.55% | [4] -42.9% | [5] -1.7% | [6] -13.1%

CC(=O)N(CCCc1ccccc1)C(C)(C)C
inactive: [1] 5.95% | [2] 5.3% | [3] -3.05% | [4] -22.1% | [5] 2.25% | [6] 6.15%

CC12C=C[C@]3(CC[C@@H]4[C@@](C)(CO)CCC[C@]4(C)C3CC1)C2 (stereo partly drawn)
inactive: [1] 13.4% | [2] -2.7% | [3] 12.9% | [4] 8.25% | [5] 15.3% | [6] 7.6%

O=C(O)c1cc2cc(S(=O)(=O)O)ccc2cc1O
inactive: [1] 4% | [2] -0.95% | [3] -6.9% | [4] -25.2% | [5] -11.8% | [6] 30.4%

CC(C)(CC1(C)NC(=O)NC1=O)OCc1ccccc1 (stereo not drawn)
inactive: [1] -0.5% | [2] -30.1% | [3] -14.8% | [4] -24.2% | [5] -45.8% | [6] 1.95%

CCCSc1nc2c(c(=O)n(C)c(=O)n2C)n1C
inactive: [1] 7.85% | [2] 15.2% | [3] 10.2% | [4] -9.3% | [5] 9.15% | [6] 6.5%

O=C1C2C3CCC(C3)C2N1Cc1ccccc1 (stereo not drawn)
inactive: [1] 5.8% | [2] -1.65% | [3] -2.15% | [4] -27.2% | [5] 13.6% | [6] -14.8%

C=C(C)[C@@]1(OC(=O)c2cc([N+](=O)[O-])cc([N+](=O)[O-])c2)C[C@@H]2CCCC[C@@H]21
inactive: [1] -43.5% | [2] -26.1% | [3] -15.8% | [4] 5.8% | [5] -7.9% | [6] 2.1%

COC(=O)/C=C1\SC(OC)(N(C)c2ccccc2)N(C)C1=O (stereo not drawn)
inactive: [1] -25.6% | [2] 9.6% | [3] 22.7% | [4] -10.4% | [5] -0.8% | [6] 19.1%

CC(C)(C)N=Cc1ccccc1[O-].CC(C)(C)N=Cc1ccccc1[O-].[Co+2]
inactive: [1] 4% | [2] 7.9% | [3] -14.5% | [4] 0.25% | [5] 3.6% | [6] -5.85%

CCCCCCCCCCCCCCCCn1cnc2c(=S)nc[nH]c21
inactive: [1] -22.1% | [2] -5.25% | [3] -19.1% | [4] -4.75% | [5] 0.5% | [6] -6.9%

COc1ccc(-c2nnc(CCCCCCCCc3nnc(-c4ccc(OC)cc4)n3N)n2N)cc1
inactive: [1] -8.05% | [2] -23.9% | [3] -9.45% | [4] 0.8% | [5] -2.7% | [6] -1%

CCN(CC)C(=O)c1ccc[n+](Cc2ccc(Cl)c(Cl)c2)c1
inactive: [1] 3.15% | [2] -8.25% | [3] -8.75% | [4] 6.45% | [5] 1.2% | [6] 9.25%

COc1ccc(C2=C/C(=C/c3ccc(N(CCC#N)CCC#N)cc3)C(=O)O2)cc1
inactive: [1] -75.2% | [2] -6.2% | [3] -16.4% | [4] -18.2% | [5] -3.05% | [6] -22.8%

CC/C=C\CCCCC
inactive: [1] 0.4% | [2] -13.7% | [3] -12.6% | [4] 0.05% | [5] -10.8% | [6] 4.7%

CC(=O)CC1=CC(C(C)(C)C)=CC(=O)C1=O
inactive: [1] 43.1% | [2] 26.1% | [3] 30.1% | [4] 49% | [5] 8.6% | [6] 49.5%

Cn1cc(C(=O)c2ccccc2)c2ccccc2c1=O
inactive: [1] 41.5% | [2] -4.4% | [3] 23.8% | [4] 8.25% | [5] 31.9% | [6] 16.4%

CC(=O)CC(O)(C(F)(F)Cl)C(F)(Cl)Cl (stereo not drawn)
inactive: [1] -35.5% | [2] -47.7% | [3] -42.8% | [4] 0.2% | [5] -30.1% | [6] -35.8%

COc1ccc(O)c2c(=O)ccccc12
inactive: [1] 8.5% | [2] 7.15% | [3] -3% | [4] -13.8% | [5] 5.4% | [6] 5.55%

CC(=O)CCCS(=O)(=O)c1ccccc1
inactive: [1] -1.5% | [2] 14.9% | [3] 0.9% | [4] -12.7% | [5] -3.8% | [6] 5.2%

CC(C)(C)N(C/C=C/CN(Cc1ccccc1)Cc1ccccc1)C(C)(C)C
inactive: [1] 32.8% | [2] 16.2% | [3] 25.6% | [4] 10.8% | [5] 19.8% | [6] 22.7%

Cc1nnc2cc(C(=O)O)c3ccccc3n2c1=O
inactive: [1] -28.6% | [2] -30.6% | [3] -13.4% | [4] -30.6% | [5] -20.1% | [6] -31.8%

CC(=O)C(C(C)=O)C(c1ccccn1)C(C(C)=O)C(C)=O
inactive: [1] -6.7% | [2] -0.65% | [3] -4.05% | [4] -0.65% | [5] 6.8% | [6] -6.45%

NC(Cc1c[nH]c2ccc([N+](=O)[O-])cc12)C(=O)O (stereo not drawn)
inactive: [1] 15.9% | [2] -28.6% | [3] -24.8% | [4] 2.45% | [5] -48.6% | [6] -7.7%

CC(=O)c1c(C)nc(SSc2nc(C)c(C(C)=O)c(-c3ccc(Cl)cc3)c2C#N)c(C#N)c1-c1ccc(Cl)cc1
inactive: [1] -30.8% | [2] -7.8% | [3] -15.9% | [4] 6.35% | [5] -26.2% | [6] -2.2%

CC(=O)n1cc(CC(C)O)c(=O)[nH]c1=O (stereo not drawn)
inactive: [1] -2.45% | [2] -21% | [3] -16.2% | [4] 4.85% | [5] -13.2% | [6] -28.1%

CSc1ncc(CO)c(Nc2ccc(F)cc2)n1
inactive: [1] -12.7% | [2] 8.7% | [3] -16.4% | [4] -20% | [5] -14.9% | [6] -23.4%

Nc1cccc2c(S(=O)(=O)O)cccc12
inactive: [1] -2.9% | [2] -3.15% | [3] -11.9% | [4] -66.7% | [5] 0.3% | [6] 0.75%
